Experimental data reported in publication PMC4336329 (PLoS ONE, 2015).
The campaign covered roughly 310,000 compounds. About 14,000 (4.5%) showed an effect of 50% or more. The effect is printed as a negative number. This excerpt belongs to a sample that is enriched for strong results.

Molecular target: human ether-à-go-go-related gene (hERG) potassium channel (human, UniProt Q12809)
Test: primary screen, population patch clamp on CHO cells stably expressing hERG; higher = less effect of the substance
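Also: peak tail current of the secondary pulse compared with the same well before compound.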

Sequence of human ether-à-go-go-related gene (hERG) potassium channel (Q12809 whole entry, looked up): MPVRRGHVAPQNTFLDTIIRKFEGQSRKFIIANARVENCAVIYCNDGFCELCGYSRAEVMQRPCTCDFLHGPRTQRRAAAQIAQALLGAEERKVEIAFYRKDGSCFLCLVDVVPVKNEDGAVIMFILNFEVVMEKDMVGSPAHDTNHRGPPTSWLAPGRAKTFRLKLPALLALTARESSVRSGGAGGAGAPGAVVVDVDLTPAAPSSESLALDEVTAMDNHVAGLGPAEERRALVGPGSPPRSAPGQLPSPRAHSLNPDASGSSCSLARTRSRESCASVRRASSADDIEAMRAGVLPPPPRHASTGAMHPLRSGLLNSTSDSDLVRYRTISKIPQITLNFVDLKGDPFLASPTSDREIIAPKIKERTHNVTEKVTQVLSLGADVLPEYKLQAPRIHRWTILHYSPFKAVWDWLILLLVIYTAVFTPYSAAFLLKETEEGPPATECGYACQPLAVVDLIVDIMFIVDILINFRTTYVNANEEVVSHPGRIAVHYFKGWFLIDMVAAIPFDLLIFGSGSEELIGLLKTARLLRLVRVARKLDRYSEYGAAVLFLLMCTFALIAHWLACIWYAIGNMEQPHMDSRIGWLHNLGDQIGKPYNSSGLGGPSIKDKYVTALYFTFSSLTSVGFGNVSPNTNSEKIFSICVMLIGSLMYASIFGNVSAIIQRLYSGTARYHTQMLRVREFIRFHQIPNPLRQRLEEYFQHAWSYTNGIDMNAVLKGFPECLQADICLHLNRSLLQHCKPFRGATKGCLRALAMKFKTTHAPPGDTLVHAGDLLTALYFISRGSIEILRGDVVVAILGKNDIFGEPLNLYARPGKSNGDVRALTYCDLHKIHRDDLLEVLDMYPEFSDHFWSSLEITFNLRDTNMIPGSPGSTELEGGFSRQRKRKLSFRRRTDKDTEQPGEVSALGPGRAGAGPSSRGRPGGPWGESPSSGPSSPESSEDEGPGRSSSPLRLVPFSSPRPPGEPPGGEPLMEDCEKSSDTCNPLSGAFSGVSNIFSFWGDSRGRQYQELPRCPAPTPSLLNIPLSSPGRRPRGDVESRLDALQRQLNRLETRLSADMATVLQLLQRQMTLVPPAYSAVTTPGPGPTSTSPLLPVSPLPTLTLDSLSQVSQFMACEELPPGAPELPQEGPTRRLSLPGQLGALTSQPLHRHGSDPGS

Going from `O=C(Nn1cnc2ccccc2c1=O)c1ccccc1` to `COc1c(Cl)cc(C(=O)Nc2ccccc2-c2ccccc2)cc1Cl`, the “hERG current change (%, negative = inhibition) at 10uM” value falls from 12.7% to 0.345%.

First: Cc1ccc(NC(=O)Cn2nc(C(=O)Nc3ccc(C)cc3)ccc2=O)cc1
Second: Cc1cccc(C)c1NC(=O)CN(C)C(=O)c1cc([N+](=O)[O-])ccc1N1CCOCC1
The “hERG current change (%, negative = inhibition) at 10uM” value of the first is lower: 10.8% for the first, 24.1% for the second.

Compared with `CCN(CC)S(=O)(=O)c1cccc(C(=O)OC2CC(C)OC2=O)c1` (stereo not shown), `CCN1CCN(S(=O)(=O)c2ccc(Cl)c(C(=O)N(C)Cc3cccc(OC)c3)c2)CC1` is lower in “hERG current change (%, negative = inhibition) at 10uM” value: 12.7% for the first, -11.2% for the second.

First: Nc1nc(NCc2ccccc2)nc(NCc2ccccc2)c1[N+](=O)[O-]
Second: CC(C)(C)NC(=O)NCCc1ccccc1
The “hERG current change (%, negative = inhibition) at 10uM” value of the first is higher: 16.2% for the first, 11% for the second.

Going from `O=C(Nc1c2c(nn1-c1ccccc1)CS(=O)C2)c1ccc(S(=O)(=O)N2CCOCC2)cc1` (stereo not shown) to `O=C(COc1ccc(S(=O)(=O)N2CCOCC2)cc1)NCC1CCCO1` (stereo not shown), the “hERG current change (%, negative = inhibition) at 10uM” value falls from 17.4% to -15.1%.

First: COc1cc(NC(=O)COC(=O)/C=C/c2ccc(Cl)cc2Cl)cc(OC)c1
Second: COc1ccc(S(=O)(=O)N2CCCCCC2)cc1C(=O)N(C)Cc1ccc(Cl)cc1Cl
The “hERG current change (%, negative = inhibition) at 10uM” value of the first is higher: 5.23% for the first, -23.1% for the second.

First: CC(=O)Nc1ccc2nc(SCC(=O)N3CCOCC3)sc2c1
Second: CN(CCOc1ccccc1)C(=O)c1cc([N+](=O)[O-])ccc1N1CCOCC1
The “hERG current change (%, negative = inhibition) at 10uM” value of the first is higher: 18.9% for the first, -27.3% for the second.

Compared with `COc1cc(/C=N/NC(=O)[C@H](Cc2c[nH]c3ccccc23)NC(=O)OCC(C)C)cc([N+](=O)[O-])c1O`, `COc1ccc(S(=O)(=O)N2CCOCC2)cc1C(=O)N(C)CCOc1ccc(Cl)cc1` is lower in “hERG current change (%, negative = inhibition) at 10uM” value: 10.3% for the first, -79.8% for the second.

Going from `CCN1CCN(S(=O)(=O)c2ccc(Cl)c(C(=O)N(C)CCOc3ccc(Cl)cc3)c2)CC1` to `CCN1CCN(S(=O)(=O)c2ccc(Cl)c(C(=O)N(C)Cc3ccc(F)cc3)c2)CC1`, the “hERG current change (%, negative = inhibition) at 10uM” value rises from -52.8% to -25.1%.

First: CN(CCOc1ccc(Cl)cc1)C(=O)c1cc([N+](=O)[O-])ccc1N1CCOCC1
Second: COc1ccc(S(=O)(=O)N2CCCCCC2)cc1C(=O)N(C)CCOc1ccc(Cl)cc1
The “hERG current change (%, negative = inhibition) at 10uM” value of the first is lower: -66.7% for the first, -47.7% for the second.

Compared with `O=S(=O)(c1ccc2c(c1)nc(COc1ccc(Cl)cc1)n2CC1CCCO1)N1CCOCC1` (stereo not shown), `O=C(NCC1CCCO1)c1cc(S(=O)(=O)N2CCOCC2)ccc1Cl` (stereo not shown) is higher in “hERG current change (%, negative = inhibition) at 10uM” value: -65.2% for the first, 16.5% for the second.
